{"source": "PubChem BioAssay (NCI)", "note": "The panel holds about 83,000 compounds, 20% with a hit somewhere; the sample as a whole holds those more often.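 The test compound was applied at a single concentration to cells in 96-well plates for 48 hours, and percent growth was recorded.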 Active and inactive are the calls of the source."}
{"system": "OVCAR-3 ovarian", "experiment": "NCI-60 one-dose screen, 48 h (100 = growth as untreated, 0 = no growth, -100 = all killed)", "settings": "10 µM unless noted", "procedure": "Growth inhibition of the OVCAR-3 human tumor cell line is measured as a screen for anti-cancer activity. Cells are grown in 96 well plates and exposed to the test compound for 48 hours. Compounds are tested at a single concentration, which is 10^-5 M for most compounds. The reported endpoint is percent growth (GI% or GIPRCNT), where numbers from 0 - 100% represent growth inhibition, and numbers from -100% - 0 represent cell death. For example, a value of 40 represents 60% growth inhibition. A value of 0 means no net growth occurred over the course of the experiment. A value of -40 indicates 40% of cells at the beginning of the experiment died by the end of the experiment. A value of -100 means all cells are dead at the end of the experiment.\nNCI-60 Human Tumor Cell Lines Screen was performed using the standard one-dose NCI protocol, which is described in more detail at https://dtp.cancer.gov/discovery_development/nci-60/default.htm.\nCompounds with GIPRCNT values below 10 were considered active. Activity score was based on GIPRCNT using the following formula: […]\nScore is 0 for GIPRCNT values of 100 or above, 50 for GIPRCNT values of 0, and 100 for GIPRCNT values of -100."}
{"molecule": "CN(C)CCCNc1nc(-c2cccc(C(Cl)(Cl)Cl)c2)nc(C(Cl)(Cl)Cl)n1", "growth": "117% (inactive)"}
{"molecule": "CCc1cccc(Cl)c1", "growth": "110% (inactive)"}
{"molecule": "Cc1ccc(Cn2c(O)c(N=NC(=O)c3ccc(S(N)(=O)=O)cc3)c3ccccc32)cc1", "growth": "107% (inactive)"}
{"molecule": "O=C(Nc1cc(-c2cccnc2)nc(NCCCN2CCOCC2)n1)c1cc(Br)cc(C(F)(F)F)c1", "growth": "79.9% (inactive)"}
{"molecule": "CCCCCn1c(C)cc(/C=C\\c2ccc3cc(C)ccc3[n+]2C)c1C", "growth": "-72.7% (active)"}
{"molecule": "C#C[C@]1(O)CC[C@H]2[C@@H]3CC=C4c5nc(Nc6ncccn6)sc5CC[C@]4(C)[C@H]3CC[C@@]21C", "growth": "65.3% (inactive)"}
{"molecule": "O=C(N/N=C1\\c2ccccc2-c2cccc(C(=O)O)c21)c1ccc(O)cc1", "growth": "96.6% (inactive)"}
{"molecule": "CCN(CC)c1ccc(/C=C/c2ccc3cc(C)ccc3[n+]2CC)cc1", "growth": "14.9% (inactive)"}
{"molecule": "CCCCCCNC(=O)Nc1ncnc2c1ncn2-c1ccccc1", "growth": "111% (inactive)"}
{"molecule": "CC[C@]12C=CCN3CC[C@@]4(c5ccc(OC)cc5N(C)[C@H]4[C@@](O)(C(=O)OC)[C@@H]1OC(=O)CCC(=O)O[C@H]1CC[C@H]4[C@@H]5CCC6=CC(=O)CC[C@@H]6[C@H]5CC[C@]14C)[C@@H]32", "growth": "8.48% [100 µM] (active)"}
{"molecule": "O=[N+]([O-])c1ccc(O)c(-c2nc3ccccc3s2)c1", "growth": "47.9% (inactive)"}
{"molecule": "Brc1ccc(-c2nnc3c4[nH]ccc4ncn23)cc1", "growth": "85.7% (inactive)"}
{"molecule": "CC(C)C1=NOC(=O)C1=Cc1cn(-c2ccccc2)nc1-c1ccc(Br)cc1", "growth": "85.4% (inactive)"}
{"molecule": "CC1(C)CC[C@]2(C(=O)O)CC[C@]3(C)C(=CC[C@@H]4[C@@]5(C)C/C(=C/c6cccnc6)[C@H](O)C(C)(C)[C@@H]5CC[C@]43C)[C@@H]2C1", "growth": "-14.6% [100 µM] (active)"}
{"molecule": "CCN(CC)CCCOc1ccc2c(c1)O/C(=C\\c1cccc(OC)c1)C2=O", "growth": "91.2% (inactive)"}
{"molecule": "O=C1Nc2ccccc2/C1=C/C(=O)c1ccc(N2CCOCC2)cc1", "growth": "60.9% (inactive)"}
{"molecule": "CC1=CC[C@@H]2C(C)(C)[C@@H](O)CC[C@@]2(C)[C@@H]1COc1ccc2ccc(=O)oc2c1", "growth": "41.2% (inactive)"}
{"molecule": "CC(C)=CC/C=C(/C)[C@H]1CC[C@]2(C)[C@@H]1CC[C@@H]1[C@@]3(C)CCC(=O)NC(C)(C)[C@@H]3CC[C@]12C", "growth": "-63.9% [100 µM] (active)"}
{"molecule": "COc1ccc(CC(C#N)c2ccc(Cl)cc2)cc1", "note": "(stereo not given)", "growth": "77.2% (inactive)"}
{"molecule": "O=c1[nH]cnc2c1ccn2C1OC(CO)C(O)C1O", "note": "(stereo not given)", "growth": "64.7% (inactive)"}
{"molecule": "Cc1cc2c(C(C)C)c(O)c(O)c(C=NCc3ccoc3)c2c(O)c1-c1c(C)cc2c(C(C)C)c(O)c(O)c(C=NCc3ccco3)c2c1O", "growth": "25.9% (inactive)"}
{"molecule": "O=C(NCCCNC(=O)OCc1ccc2c(Br)cc(Br)c(O)c2n1)OCc1ccc2c(Br)cc(Br)c(O)c2n1", "growth": "-69.3% (active)"}
{"molecule": "COc1ccc(-c2nc3ccccn3c2/C=C/C(=O)c2cc(OC)c(OC)c(OC)c2)cc1OC", "growth": "9.08% (active)"}
{"molecule": "Nc1nc(N)c2c(n1)NC(c1ccc(F)cc1)C1CCc3ccccc3C1=N2", "note": "(stereo not given)", "growth": "48.2% (inactive)"}
{"molecule": "COc1ccccc1S(=O)Nc1ccccc1", "note": "(stereo not given)", "growth": "107% (inactive)"}
{"molecule": "CCN(CC)c1ccc2cc(C(Nc3ccc(Br)c(C(F)(F)F)c3)c3nnnn3C(C)(C)C)c(=O)oc2c1", "note": "(stereo not given)", "growth": "104% (inactive)"}
{"molecule": "CCOc1ccc2sc(NS(=O)(=O)c3ccc(N)cc3)nc2c1", "growth": "115% (inactive)"}
{"molecule": "COc1cc(C)cc2oc3oc(=O)c(-c4nc5ccccc5s4)cc3c(=O)c12", "growth": "85.3% (inactive)"}
{"molecule": "[2H]C1([2H])CCN(C(=O)C2CC2)c2cc(NS(=O)(=O)c3ccc(-c4cccc(C(N)=O)c4)cc3)ccc21", "growth": "12.4% (inactive)"}
{"molecule": "C=C(C)[C@@H]1CC[C@]2(C)[C@H](CC=C3[C@@H]4[C@@H](C)[C@H](C)CC[C@]4(C(N)=O)CC[C@]32C)[C@@]1(C)CCC#N", "growth": "-53.6% [100 µM] (active)"}
{"molecule": "CCOC(=O)c1nn(C2CCCCO2)c2ccc(NC(=O)CN3CCOCC3)cc12", "note": "(stereo not given)", "growth": "107% (inactive)"}
{"molecule": "COC(=O)c1cc(O)c2c(c1C(=O)OC)C[C@H]1[C@@H]3CC=C4C[C@@H](O)CC[C@]4(C)[C@H]3CC[C@]21C", "growth": "33.2% (inactive)"}
{"molecule": "CCOC(=O)c1sc2nc(-c3cc(OC)c(OC)c(OC)c3)nc(N3CCOCC3)c2c1C", "growth": "15.5% (inactive)"}
{"molecule": "CCCC(NC(=O)OCc1ccccc1)C(=O)O", "note": "(stereo not given)", "growth": "106% (inactive)"}
{"molecule": "CCN(CC)CCCNCc1cc(-c2ccccc2)nc2ccccc12", "growth": "35.7% (inactive)"}
{"molecule": "Cc1cc(C)c(O)c(CNCCCNCc2cc(C)cc(C)c2O)c1", "growth": "77% (inactive)"}
{"molecule": "Cn1cc(-c2nnc(-c3cn(C)c4ncccc34)s2)c2ccccc21", "growth": "40.1% (inactive)"}
{"molecule": "C[C@H]1[C@H](C)CC[C@]2(C(=O)O)CC[C@]3(C)C(=CC[C@@H]4[C@@]5(C)C/C(=C/c6cccnc6)[C@H](O)C(C)(C)[C@@H]5CC[C@]43C)[C@H]12", "growth": "-39% [100 µM] (active)"}
{"molecule": "CCN(CC)CCCC(C)Nc1c2ccc(C)cc2nc2ccc(OC)cc12", "note": "(stereo not given)", "growth": "28.9% (inactive)"}
{"molecule": "COc1ccc(-c2ccc(NNC(=O)c3ccc(F)cc3)nn2)cc1OC", "growth": "78.6% (inactive)"}
